Hits are enriched below; roughly 7.9% of the tested compounds scored in any of these assays.
HCMV antiviral: inhibitors of human cytomegalovirus; 410,000 compounds, 4.5% hits; HFF cells, HCMV-luciferase reporter, 72 h; hits give low values; activity change, negative = inhibition, % at 57.5 µM; in the data active means activity change below about -60%; inconclusive means no clear call, values can overlap the other calls; inactive means above about -39%
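After 16 h attachment at 37C, HFF cells received test compound and HCMV-luciferase (1 PFU/cell); reporter luminescence read 72 h later, data normalized against buffer-only and known inhibitor Salinomycin.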
FMDV antiviral: blocks foot and mouth disease virus | AID 1159524 | FMDV antiviral cell-based qHTS | Potency, µM (top dose mostly 57.9 µM), for inactives: top-dose activity change, negative = inhibition, actives largely listed as inhibitors | 410,000 compounds, 1.2% hits; calls by dose curve; tested in HEK293T cells; further: read-out not given here; potency means the concentration at half of the fitted maximal effect; nearly all actives have a fitted effect of over 45% in size
HCV inhibitor: inhibitors of hepatitis C virus infection. Potency, µM (doses to about 41.8 µM), without a hit: at the highest dose activity change, negative = inhibition, most hits filed as inhibitors. Huh7.5.1 HCVcc-Cre infection, luciferase reporter, 44 h. 340,000 compounds, 3.4% hits; active means well fitted inhibition curve with a large enough effect; inconclusive means small, poorly fitted or top-dose-only effect, or another doubt; inactive means no such curve, though single readings can be large or run the other way; further: potency means the concentration at half of the fitted maximal effect
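HCVcc-Cre virus at an moi near 0.5 was added right after compound to cells cultured 4 h from seeding (1,000 cells/well). Luciferase activity was determined 44 h later, 15 min after substrate addition at RT.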
MARV entry inh: Marburg virus entry inhibition; Marburg virus pseudotyped entry inhibition, cell reporter; Potency, µM (top dose mostly 37.8 µM), without a hit: at the highest dose activity change, negative = inhibition, usual class: inhibitors; 300,000 compounds, 1.8% hits; AID 540276; calls by dose curve; tested in HEK293 cells; further: potency means the concentration at half of the fitted maximal effect
Lassa entry inh: Lassa virus entry inhibition. Lassa virus pseudotype entry inhibition, cell reporter. Potency, µM (doses to about 37.9 µM), for inactives: at the top dose activity change, negative = inhibition, hits mostly inhibitors. 300,000 compounds, 1.2% hits. AID 540256; calls by dose curve; tested in HEK293 cells; further: potency means the concentration at half of the fitted maximal effect; nearly all actives have a fitted effect of over 50% in size
The depositor's hits bear a star; ? = inconclusive; . = no result shown; ! = not active in a repeat; [ ] = another dose, or the depositor's remark. On the % scale 0 is the no-effect control and ±100 the full control effect.

SMILES	HCMV antiviral	FMDV antiviral	HCV inhibitor	MARV entry inh	Lassa entry inh
CC(=O)N1CCc2cc(S(=O)(=O)N3c4ccccc4CC3C)ccc21 (stereo not given)	-77.1*	.	?	?	?
Cc1ccc(/C=N/NC(=O)c2cc(-c3ccc(C)o3)[nH]n2)cc1	14.0	-7.3%	?	?	?
CCn1c(Nc2ccccc2Cl)nc2ccccc21	-6.0	-1.7%	-23.4%	-13.2%[46.1 µM]	2.2%
Cc1cc(S(=O)(=O)Nc2ccc3oc4c(c3c2)CCCC4)ccc1Cl	?	10.4%	.	-0.1%[46.1 µM]	0.4%[46.1 µM]
COCCN1CCC(CNCc2cn[nH]c2-c2ccc(C)c(C)c2)C1 (stereo not given)	30.3	-17.8%	?	.	.
CCc1ccc(-c2nn(CC(=O)NC3CCCCC3)c3c2cnc2ccc(F)cc23)cc1	15.2	40.7%	.	.	-11.0%[46.1 µM]
O=C(C1CCCN(c2ncnc3c2nc2n3CCCCC2)C1)N1CCN(c2ccc(F)cc2)CC1 (stereo not given)	-14.6	?	11.2µM*	?	?
Cc1cc2c(cc1C)C(c1cccc([N+](=O)[O-])c1)CC(=O)N2 (stereo not given)	4.5	-27.0%	?	4.47µM*	?
CCOC(=O)c1cnn2c(C)cc(-c3ccccc3)nc12	41.7	40.0%	10µM*	9.1%	6.8%
COc1ccc(Cn2c(CO)cnc2SCC(=O)NCc2ccco2)cc1	11.2	6.8%	.	.	0.6%[46.1 µM]
CN(C)c1ccc(CC2C(=O)Nc3ccccc32)cc1 (stereo not given)	-63.3*	49.7%	5.1%	24.6%[46.1 µM]	-8.6%
N#Cc1ccsc1NC(=O)c1cccc([N+](=O)[O-])c1	27.3	-21.1%	10µM*	-7.7%[46.1 µM]	0.0%
COc1ccc(NS(=O)(=O)c2cc(NC(=O)c3ccc(Cl)cc3)ccc2N2CCOCC2)cc1	?	66.6%	7.94µM*	1.12µM*	?
COc1ccccc1NC(=O)Cc1c(C(=O)O)[nH]c2ccc(Cl)cc12	-25.8	-23.1%	.	.	14.7%[46.1 µM]
COC(=O)c1ccc(Cn2c(SCc3cccc(C)c3)nc3ccncc32)cc1	-10.3	-15.3%	.	-27.5%[46.1 µM]	.
CC(=O)Nc1ccc(OCc2cccc3ccccc23)cc1	-79.2*	-0.2%	-13.1%	.	.
O=C(CN1C(=O)C(c2ccc(F)cc2)=NC12CCCC2)Nc1ccc(F)cc1	-77.8*	?	2.51µM*	.	.
CCCC(NC(=O)CCl)c1ccccc1 (stereo not given)	-71.7*	?	?	?	-15.4%
COc1ccc(-c2nc3sc(CCNC(=O)C(=O)Nc4cc(C)cc(C)c4)c(C)n3n2)cc1	37.7	12.7%	.	.	19.4%[46.1 µM]
COc1ccc(Cl)cc1C1CC(=O)Nc2cc3c(cc21)OCCO3 (stereo not given)	-92.1*	-0.9%	.	?	-34.6%[46.1 µM]
CC(=O)c1ccc(N2CCN(S(=O)(=O)c3ccc4c(c3)CC(C)N4C(C)=O)CC2)cc1 (stereo not given)	-28.1	?	6.31µM*	?	?
Cc1nnc(-c2ccco2)c2cn(-c3cccc(Br)c3)nc12	-29.1	22.4µM*	?	-15.7%[46.1 µM]	?
Cc1cc(C)cc(NC(=O)CN(C)S(=O)(=O)c2ccc3c(c2)CCC(=O)N3)c1	8.8	-4.1%	.	-1.4%[46.1 µM]	10.1%[46.1 µM]
CC(C)=CCN1C(=O)[C@]2(O[C@H](COc3ccccc3)CC3=CCCC32)c2c(Br)cccc21 (stereo not given in full)	.	.	.	-17.0%[14.2 µM]	.
N#CCc1nn(-c2ccc(F)cc2)c(N)c1C#N	-60.8*	-3.3%	5.3%	.	.
SMILES	HCMV antiviral	FMDV antiviral	HCV inhibitor	MARV entry inh	Lassa entry inh
CS(=O)(=O)c1cccc(Nc2cc3c(cn2)cc(-c2ccccc2)n3Cc2ccccc2)c1	15.1	.	.	.	.
CN(C)c1ccc(/C=C/c2nc3ccccc3s2)cc1	-92.2*	5.01µM*	-8.3%	2µM*	2.24µM*
C=CC[C@@H]1C=C[C@@H](ON=C2[C@H]3CCn4c(=O)n(-c5ccccc5)c(=O)n4[C@@H]3[C@H](O)[C@@H]3O[C@H]23)[C@@H](CO)O1	.	.	.	-21.9%[14.2 µM]	.
Cc1cccc(C(=O)NCC(=O)OCc2cc(=O)n3nc(CC(C)C)sc3n2)c1	12.1	-22.2%	.	.	1.3%[46.1 µM]
O=C(CNC(=O)c1ccco1)N=Nc1c(O)n(CCc2ccccc2)c2ccccc12	-84.0*	-23.6%	?	.	.
Cn1c2ccccc2c(=O)c2c(=O)n(C3CCCCCC3)c(C3CCCCC3)nc21	-25.9	25.1µM*	0.8%	-18.9%	-3.8%
Cc1cc(C)c2c(=N)c3ccccc3n(CCCCCCCCn3c4ccccc4c(=N)c4c(C)cc(C)nc43)c2n1	-74.6*	0.0%	-24.8%	7.08µM*	?
CCOc1ccc(Oc2ccccc2NS(=O)(=O)c2ccc(CCC(=O)O)cc2)cc1	-64.4*	?	-14.9%	.	.
N=c1n(Cc2ccccc2)c2ccccc2n1CC(O)COc1ccccc1 (stereo not given)	?	?	14.1µM*	3.66µM*	?

Source: PubChem BioAssay
